Measurements as given in PubChem BioAssay (NCATS).
Results filed as inconclusive are left out. A number with no mark means an inactive call. Active and inactive are the calls of the source. The call rests on the fitted dose curve; in most records, active means well fitted inhibition curve with a large enough effect; inconclusive means small, poorly fitted or top-dose-only effect; inactive means flat fitted curve, though single readings scatter.

The compounds below were run on P93_24 (assay: qHTS profiling for inhibitors of Plasmodium falciparum proliferation (AID 504749; further: nearly all actives have a fitted effect of over 60% in size;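 on activity, negative = inhibition: 0% = DMSO vehicle and full inhibition = artemisinin control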)). Conditions: P. falciparum in erythrocytes, SYBR Green DNA, 72 h; series mostly up to 28.7 µM; activity, negative = inhibition: at the top concentration.
How it was run: (§1)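 Readout was DNA-dye fluorescence from lysed cultures, ex 485/em 535 nm. Parasitized red cells had grown 72 h with compound; data scaled between 0.29 uM artemisinin and DMSO wells and corrected using vehicle-only plates.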
Potency means the concentration at half of the fitted maximal effect.

For `O=C(CN1CCN(Cc2ccc3c(c2)OCO3)CC1)N1c2ccccc2Sc2ccccc21`, which Potency is on record?
Its Potency is 8.91 µM (active).

Which “activity, negative = inhibition” value does the source give for `CCC(CC)(CC(=O)Nc1cccc(/C=C/c2nc(C3CCC3)cs2)c1)C(=O)O` here?
The value was -12%.

`C#C[C@]1(OC(C)=O)CC[C@H]2[C@@H]3CCC4=C/C(=N/O)CC[C@@H]4[C@H]3CC[C@@]21CC` was tested. Which “activity, negative = inhibition” value did it give?
Its value is 0.808%.

For `Cc1cccc(C)c1NC(=O)CN1CCCCCC1`, which “activity, negative = inhibition” value is on record?
The value was -6.99%.

`CCOC(=O)Nc1ccc2c(c1)N(C(=O)CCN1CCOCC1)c1ccccc1S2` was tested. Which “activity, negative = inhibition” value did it give?
Its value is -1.33% [at 12.8 µM].

For `CCC(C(=O)OCCOCCN(CC)CC)c1ccccc1` (stereo not given), which “activity, negative = inhibition” value is on record?
Its value is -21.5%.

`Oc1ccc(Cl)cc1Cc1cc(Cl)ccc1O` was tested. Which “activity, negative = inhibition” value did it give?
Its value is -25.1%.

`CC(=O)NCCCCCC(=O)O` was tested. Which “activity, negative = inhibition” value did it give?
The value was 12.7%.

With `CCOc1ccccc1OCCN[C@H](C)Cc1ccc(OC)c(S(N)(=O)=O)c1` as the compound, how does the “activity, negative = inhibition” value read?
Its value is -5.53%.

With `Cc1ncc(CO)c(C=O)c1O` as the compound, how does the “activity, negative = inhibition” value read?
The value was -3.65%.

`COc1ccc(C(=O)c2ccccc2O)c(O)c1` was tested. Which “activity, negative = inhibition” value did it give?
The value was -8.66% [at 12.8 µM].

For `CCNC(=O)NCc1cccc(Cl)c1`, which “activity, negative = inhibition” value is on record?
Its value is 3.96%.

How did the “activity, negative = inhibition” value turn out when `O=[N+]([O-])c1cccc(S(=O)(=O)NCCNS(=O)(=O)c2cccc([N+](=O)[O-])c2)c1` was run?
Its value is -16.3%.

Which “activity, negative = inhibition” value does the source give for `C[N+]1(C)CCC(=C(c2ccccc2)c2ccccc2)CC1` here?
Its value is -12.4% [at 12.8 µM].

Which “activity, negative = inhibition” value does the source give for `OC[C@H]1O[C@@H]2O[C@H]3[C@H](O)[C@@H](O)[C@@H](O[C@H]4[C@H](O)[C@@H](O)[C@@H](O[C@H]5[C@H](O)[C@@H](O)[C@@H](O[C@H]6[C@H](O)[C@@H](O)[C@@H](O[C@H]7[C@H](O)[C@@H](O)[C@@H](O[C@H]8[C@H](O)[C@@H](O)[C@@H](O[C@H]1[C@H](O)[C@H]2O)O[C@@H]8CO)O[C@@H]7CO)O[C@@H]6CO)O[C@@H]5CO)O[C@@H]4CO)O[C@@H]3CO` here?
Its value is 7.59%.

`CC(C)=CCOc1ccc(/C=C/C(=O)c2ccc(OCC=C(C)C)cc2OCC(=O)O)cc1` was tested. Which “activity, negative = inhibition” value did it give?
Its value is -12.7%.

`CC(=O)O[C@]1(C(C)=O)CC[C@H]2[C@@H]3C=C(Cl)C4=CC(=O)CC[C@]4(C)[C@H]3CC[C@@]21C` was tested. Which Potency did it give?
The Potency was 11.2 µM (active).

Each compound was assayed on P94_40 in the same assay as above. Conditions: P. falciparum in erythrocytes, SYBR Green DNA, 72 h; series mostly up to 28.7 µM; activity, negative = inhibition: at the top concentration.
How it was run: as §1

With `O=C(CN1CCN(Cc2ccc3c(c2)OCO3)CC1)N1c2ccccc2Sc2ccccc21` as the compound, how does the Potency read?
Its Potency is 8.91 µM (active).

For `CCC(CC)(CC(=O)Nc1cccc(/C=C/c2nc(C3CCC3)cs2)c1)C(=O)O`, which “activity, negative = inhibition” value is on record?
Its value is -6.62%.

How did the “activity, negative = inhibition” value turn out when `COc1ccc(C(=O)c2ccccc2)c(O)c1` was run?
The value was -10.1%.

With `C#C[C@]1(OC(C)=O)CC[C@H]2[C@@H]3CCC4=C/C(=N/O)CC[C@@H]4[C@H]3CC[C@@]21CC` as the compound, how does the “activity, negative = inhibition” value read?
Its value is 3.65%.

How did the “activity, negative = inhibition” value turn out when `Cc1cccc(C)c1NC(=O)CN1CCCCCC1` was run?
Its value is -3.59%.

With `CCOC(=O)Nc1ccc2c(c1)N(C(=O)CCN1CCOCC1)c1ccccc1S2` as the compound, how does the “activity, negative = inhibition” value read?
Its value is 24% [at 12.8 µM].

With `CCc1ccc(C(=O)C(C)CN2CCCCC2)cc1` (stereo not given) as the compound, how does the “activity, negative = inhibition” value read?
The value was 0.78%.

Which “activity, negative = inhibition” value does the source give for `CC(=O)NCCCCCC(=O)O` here?
The value was 2.18%.

With `CCOc1ccccc1OCCN[C@H](C)Cc1ccc(OC)c(S(N)(=O)=O)c1` as the compound, how does the “activity, negative = inhibition” value read?
The value was 3.35%.

How did the “activity, negative = inhibition” value turn out when `CCN(CC)CCOC(=O)C1(c2ccccc2)CCCC1` was run?
Its value is -89.9%.

Which “activity, negative = inhibition” value does the source give for `NC(=O)C1(N2CCCCC2)CCN(CCCC(=O)c2ccc(F)cc2)CC1` here?
Its value is -18.6%.

`Cc1ncc(CO)c(C=O)c1O` was tested. Which “activity, negative = inhibition” value did it give?
The value was 9.65%.

How did the “activity, negative = inhibition” value turn out when `CC[N+](C)(CC)CCOC(=O)C(O)(c1ccccc1)C1CCCCC1` (stereo not given) was run?
Its value is -42.3%.

How did the “activity, negative = inhibition” value turn out when `CCNC(=O)NCc1cccc(Cl)c1` was run?
Its value is 3.41%.

`O=[N+]([O-])c1cccc(S(=O)(=O)NCCNS(=O)(=O)c2cccc([N+](=O)[O-])c2)c1` was tested. Which “activity, negative = inhibition” value did it give?
The value was -25.1%.

For `C[N+]1(C)CCC(=C(c2ccccc2)c2ccccc2)CC1`, which “activity, negative = inhibition” value is on record?
The value was -23.4% [at 12.8 µM].

`OC[C@H]1O[C@@H]2O[C@H]3[C@H](O)[C@@H](O)[C@@H](O[C@H]4[C@H](O)[C@@H](O)[C@@H](O[C@H]5[C@H](O)[C@@H](O)[C@@H](O[C@H]6[C@H](O)[C@@H](O)[C@@H](O[C@H]7[C@H](O)[C@@H](O)[C@@H](O[C@H]8[C@H](O)[C@@H](O)[C@@H](O[C@H]1[C@H](O)[C@H]2O)O[C@@H]8CO)O[C@@H]7CO)O[C@@H]6CO)O[C@@H]5CO)O[C@@H]4CO)O[C@@H]3CO` was tested. Which “activity, negative = inhibition” value did it give?
The value was 7.66%.

Which “activity, negative = inhibition” value does the source give for `CC(C)=CCOc1ccc(/C=C/C(=O)c2ccc(OCC=C(C)C)cc2OCC(=O)O)cc1` here?
The value was -6.49%.

`CC(=O)O[C@]1(C(C)=O)CC[C@H]2[C@@H]3C=C(Cl)C4=CC(=O)CC[C@]4(C)[C@H]3CC[C@@]21C` was tested. Which Potency did it give?
Its Potency is 11.2 µM (active).

The compounds below were run on PAD in the same assay as above. Conditions: P. falciparum in erythrocytes, SYBR Green DNA, 72 h; series mostly up to 28.7 µM; activity, negative = inhibition: at the top concentration.
How it was run: as §1

How did the Potency turn out when `O=C(CN1CCN(Cc2ccc3c(c2)OCO3)CC1)N1c2ccccc2Sc2ccccc21` was run?
Its Potency is 12.6 µM (active).

With `CCC(CC)(CC(=O)Nc1cccc(/C=C/c2nc(C3CCC3)cs2)c1)C(=O)O` as the compound, how does the “activity, negative = inhibition” value read?
The value was -7.94%.

How did the “activity, negative = inhibition” value turn out when `C#C[C@]1(OC(C)=O)CC[C@H]2[C@@H]3CCC4=C/C(=N/O)CC[C@@H]4[C@H]3CC[C@@]21CC` was run?
The value was -3.12%.

`CN1CCC(OC(c2ccccc2)c2ccccc2)CC1` was tested. Which “activity, negative = inhibition” value did it give?
The value was -8.41% [at 12.8 µM].

Which “activity, negative = inhibition” value does the source give for `Cc1cccc(C)c1NC(=O)CN1CCCCCC1` here?
Its value is 4.52%.

`CCOC(=O)Nc1ccc2c(c1)N(C(=O)CCN1CCOCC1)c1ccccc1S2` was tested. Which “activity, negative = inhibition” value did it give?
The value was 0.478% [at 12.8 µM].

How did the “activity, negative = inhibition” value turn out when `Cc1cc2c(OCC(CNC(C)(C)C)OC(=O)c3ccccc3)cccc2[nH]1` (stereo not given) was run?
Its value is -22.5%.

`CCc1ccc(C(=O)C(C)CN2CCCCC2)cc1` (stereo not given) was tested. Which “activity, negative = inhibition” value did it give?
Its value is -15.3%.

How did the “activity, negative = inhibition” value turn out when `CCC(C(=O)OCCOCCN(CC)CC)c1ccccc1` (stereo not given) was run?
The value was -23.8%.

`CN(C)CCN1C(=O)c2ccccc2N(C)c2ccccc21` was tested. Which “activity, negative = inhibition” value did it give?
Its value is -19.4%.

`CC(=O)NCCCCCC(=O)O` was tested. Which “activity, negative = inhibition” value did it give?
The value was 13.2%.

`O=C(NC1CCN(CCc2c[nH]c3ccccc23)CC1)c1ccccc1` was tested. Which “activity, negative = inhibition” value did it give?
Its value is -28.7%.

`CCOc1ccccc1OCCN[C@H](C)Cc1ccc(OC)c(S(N)(=O)=O)c1` was tested. Which “activity, negative = inhibition” value did it give?
The value was 1.13%.

With `CCN(CC)CCOC(=O)C1(c2ccccc2)CCCC1` as the compound, how does the “activity, negative = inhibition” value read?
Its value is -88.2%.

`NC(=O)C1(N2CCCCC2)CCN(CCCC(=O)c2ccc(F)cc2)CC1` was tested. Which “activity, negative = inhibition” value did it give?
The value was -15.7%.

For `CN(C)CCOC(c1ccc(Cl)cc1)c1ccccn1` (stereo not given), which “activity, negative = inhibition” value is on record?
The value was -13%.

With `Cc1ncc(CO)c(C=O)c1O` as the compound, how does the “activity, negative = inhibition” value read?
The value was 12.9%.

`CC(=O)O[C@H]1C[C@@H]2CC[C@@H]3[C@H](CC[C@@]4(C)[C@H]3C[C@H]([N+]3(C)CCCCC3)[C@@H]4OC(C)=O)[C@@]2(C)C[C@@H]1N1CCCCC1` was tested. Which “activity, negative = inhibition” value did it give?
Its value is -12.8%.

For `CC[N+](C)(CC)CCOC(=O)C(O)(c1ccccc1)C1CCCCC1` (stereo not given), which “activity, negative = inhibition” value is on record?
The value was -23.7%.

How did the “activity, negative = inhibition” value turn out when `CCNC(=O)NCc1cccc(Cl)c1` was run?
The value was 10.5%.

How did the “activity, negative = inhibition” value turn out when `CC(C)[N+](C)(C)CC(O)COc1cccc2ccccc12` (stereo not given) was run?
Its value is -14.9%.

`C[N+]1(C)CCC(=C(c2ccccc2)c2ccccc2)CC1` was tested. Which “activity, negative = inhibition” value did it give?
The value was -24.6% [at 12.8 µM].

Which “activity, negative = inhibition” value does the source give for `OC[C@H]1O[C@@H]2O[C@H]3[C@H](O)[C@@H](O)[C@@H](O[C@H]4[C@H](O)[C@@H](O)[C@@H](O[C@H]5[C@H](O)[C@@H](O)[C@@H](O[C@H]6[C@H](O)[C@@H](O)[C@@H](O[C@H]7[C@H](O)[C@@H](O)[C@@H](O[C@H]8[C@H](O)[C@@H](O)[C@@H](O[C@H]1[C@H](O)[C@H]2O)O[C@@H]8CO)O[C@@H]7CO)O[C@@H]6CO)O[C@@H]5CO)O[C@@H]4CO)O[C@@H]3CO` here?
The value was 10.3%.

With `CC(C)=CCOc1ccc(/C=C/C(=O)c2ccc(OCC=C(C)C)cc2OCC(=O)O)cc1` as the compound, how does the “activity, negative = inhibition” value read?
Its value is 6.17%.
